Experimental data taken from PubChem BioAssay (Tox21).
A number with no mark means an inactive call. Activity calls are given as the source filed them. Calls follow the shape of the dose curve; as a rule, active = well fitted activation curve with a large enough effect in the repeat runs; inconclusive = weak or mixed curves; inactive = flat fitted curve, though single readings scatter.
% is scaled to controls: 0 for no effect and ±100 for the full control effect.

Test: A CellTox Green Cytotoxicity Assay to monitor cytotoxicity in HEK293 cells - 0 hour (AID 1224869); also: nearly all actives have a fitted effect of over 50% in size
Settings: CellTox Green fluorescence; series mostly up to 76.8 µM; cytotoxicity: at the top concentration
Source text: National Center for Advancing Translational Sciences [NCATS]
NIH Chemical Genomics Center [NCGC]
U.S. Environmental Protection Agency [EPA]
National Institutes of Environmental Health Sciences [NIEHS]
National Toxicology Program [NTP]
Cell-based models are critical for drug discovery. Determining the natural cytotoxic effects resulting from test compounds is an essential research activity. A CellTox Green Cytotoxicity Assay to monitor cytotoxicity in real time of continues cell culture during 40 hours of the compound treatment was used to screen Tox21 10K library compounds in Hek293 cells. CellTox Green Cytotoxicity Assay is a nonlytic, homogeneous, biofluorescent method to measure cytotoxicity in cell culture after experimental manipulation. The assay system uses a proprietary asymmetric cyanine dye that is excluded from viable cells but preferentially stains the dead cell's DNA. […] Viable cells produce no appreciable increases in fluorescence. Therefore, the fluorescence signal produced by the binding interaction with dead cell DNA is proportional to cytotoxicity.
The mixture of Hek293 cell suspension and reagents were dispensed at 600cells/6 ul/well in 1536-well tissue culture treated black solid bottom plates using a Multidrop dispenser. After the assay plates were incubated at a 37 C/5% CO2 incubator for 5 hours, 23 nL of compounds dissolved in DMSO, positive and negative controls was transferred to the assay plate by a pintool work station. The plates were incubated at 37 C for 40 hours. The fluorescence intensity were measured at 0h, 8h, 16h, 24h, 32h and 40h time points using ViewLux plate reader during compound treatment.
For `Clc1c(Cl)c(Cl)c(Cl)c(Cl)c1Cl`, the cytotoxicity was -0.372% [at 6.97 µM]. With `N#CCCl` the “cytotoxicity” value was 0.008%. With `CO/N=C(/C1=NOCCO1)c1ccccc1Oc1ncnc(Oc2ccccc2Cl)c1F` the “cytotoxicity” value was 4.14%. For `O=C(NC(=O)c1c(F)cccc1F)Nc1ccc(Oc2ccc(C(F)(F)F)cc2Cl)cc1F`, the “cytotoxicity” value was 7.13%. With `COc1ccc2c(c1OC)C(=O)O[C@@H]2[C@H]1c2cc3c(cc2CCN1C)OCO3` the “cytotoxicity” value was 4.35%. With `FC(F)C(F)(F)OCC(Cn1cncn1)c1ccc(Cl)cc1Cl` (stereo not given) the “cytotoxicity” value was -2.31%. For `CC(=O)[O-].CC(=O)[O-].CC(=O)[O-].[Cr+3]`, the “cytotoxicity” value was 0.131%. For `Cc1c([N+](=O)[O-])cc2c(c1[N+](=O)[O-])C(C)(C)CC2(C)C`, the “cytotoxicity” value was 6.3%. In the case of `Nc1ccc(Cl)cc1C(=O)c1ccccc1F`, the “cytotoxicity” value was -5.45% [at 35.3 µM]. For `O=C(Cl)c1ccccc1F`, the “cytotoxicity” value was 0%. For `C[C@]12CC[C@H]3[C@@H](CCC4=CC(=O)CC[C@@H]43)[C@@H]1CC[C@@H]2OC(=O)CCc1ccco1`, the “cytotoxicity” value was -7.14% [at 35.3 µM]. In the case of `CCOP(=O)(Sc1ccccc1)Sc1ccccc1`, the “cytotoxicity” value was -12.3%. With `N#CSCc1ccccc1` the “cytotoxicity” value was -1.02%. For `COc1ccc(Cc2nccc3cc(OC)c(OC)cc23)cc1OC`, the “cytotoxicity” value was 0.717% [at 35.3 µM]. With `O=[N+]([O-])c1ccc(CCl)cc1` the “cytotoxicity” value was 7.47%. In the case of `O=C(O)[C@H](O)[C@@H](O)C(=O)O`, the “cytotoxicity” value was 0.449%. With `Cc1ccc(C)c2ccccc12` the “cytotoxicity” value was 1.3%. With `Oc1cccc(Cl)c1Cl` the “cytotoxicity” value was -0.748%. For `N#Cc1sc2c(=O)c3ccccc3c(=O)c=2sc1C#N`, the “cytotoxicity” value was -11.1%. With `O=C(NC(=O)c1ccccc1Cl)Nc1ccc(OC(F)(F)F)cc1` the “cytotoxicity” value was -1.31%. For `CC(Cc1ccc2c(c1)OCO2)NO` (stereo not given), the “cytotoxicity” value was 11.9%. For `CN1C(=O)[C@@H](NC(=O)c2cc3ccccc3[nH]2)N=C(c2ccccc2)c2ccccc21`, the “cytotoxicity” value was -1.57% [at 35.3 µM]. In the case of `CC(C)(C)c1ccc(OP(=O)(Oc2ccccc2)Oc2ccccc2)cc1`, the “cytotoxicity” value was -4.82%. For `CCCCC(CC)COC(=O)c1ccccc1C(=O)OCC(CC)CCCC` (stereo not given), the “cytotoxicity” value was -3.12%. In the case of `C=CC(=C)C`, the “cytotoxicity” value was 7.44%. For `CNC(=O)O/N=C(\C)C(C)S(C)(=O)=O` (stereo not given), the “cytotoxicity” value was -5.91% [at 725 µM]. In the case of `CC(C)N(C(=O)CCl)c1ccccc1`, the Potency was “inactive”. With `C[C@@H]1CC2=CC(=O)CC[C@@H]2[C@H]2CC[C@@]3(C)[C@@H](CC[C@]3(C)O)[C@@H]21` the “cytotoxicity” value was -2.98% [at 35.3 µM]. For `CCC(C)Nc1c([N+](=O)[O-])cc(C(C)(C)C)cc1[N+](=O)[O-]` (stereo not given), the “cytotoxicity” value was -0.528%. In the case of `Oc1ccc2[nH]cc(CCCCN3CC=C(c4ccccc4)CC3)c2c1`, the “cytotoxicity” value was 13.1% [at 35.3 µM]. For `CCn1cc[n+](C)c1` (tested in a mixture with another compound), the “cytotoxicity” value was -1.13%. In the case of `C=Cc1cccc(CCl)c1`, the “cytotoxicity” value was 11.2% [at 200 µM]. In the case of `CCCC[N+]1(C)CCCC1` (tested in a mixture with another compound), the “cytotoxicity” value was -3.36%. In the case of `Cc1cc2c3c(c1)C(c1ccccc1)=N[C@@H](NC(=O)c1ccncc1)C(=O)N3CC2`, the “cytotoxicity” value was -4.58%. With `CN1C2CCC(C)(C)C1CC(OC(=O)C(O)(c1cccs1)c1cccs1)C2` (stereo not given) the “cytotoxicity” value was 0.47% [at 35.3 µM]. In the case of `COP(=S)(NC(C)C)Oc1ccc(C)cc1[N+](=O)[O-]` (stereo not given), the “cytotoxicity” value was -2.89%. With `O.O.O.O=C([O-])[C@H]([O-])[C@@H]([O-])C(=O)[O-].O=C([O-])[C@H]([O-])[C@@H]([O-])C(=O)[O-].[K+].[K+].[Sb+3].[Sb+3]` the “cytotoxicity” value was -6.4%. In the case of `COC(=O)/C=C(\C)OP(=O)(OC)OC`, the “cytotoxicity” value was -3.39%. With `C[C@H]1[C@H](c2ccc(Cl)cc2)SC(=O)N1C(=O)NC1CCCCC1` the “cytotoxicity” value was 1.46%. In the case of `CN=C=O`, the “cytotoxicity” value was 3.92%.
